KDM5B inhibitor = Primary screen for KDM5B Histone Demethylases FDH-coupled qHTS; Lysine-specific demethylase 5B (Homo sapiens), Q9UGL1; KDM5B demethylase, FDH-coupled NADH fluorescence (FDH is formaldehyde dehydrogenase); Potency, µM (top dose mostly 57.7 µM), most hits filed as inhibitors; 2.6% of 220,000 active; AID 1347165, 2019; active = well fitted inhibition curve with a large enough effect; note: 0% is about no effect; nearly all actives have a fitted effect of over 70% in size
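KDM5BΔAP (200 nM final) in 50 mM HEPES pH 7.5, 0.01% Tween-20 was preincubated 10 min at RT with compound over a concentration range. Substrate mix (H3K4me3 12.5 µM, α-KG 25 µM, Fe²⁺, ascorbate, NAD⁺, FDH) was added, and NADH fluorescence change over 30 min gave dose-response curves.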
* marks the source's active call; other numbers are inactive results; i = inactive; ! = a repeat was not active. The sample as a whole holds a higher share of hits than the screen did. Potency is the fitted concentration of half-maximal effect.

SMILES	KDM5B inhibitor
Cc1onc(C(=O)NC2CCc3nn(C)c(=O)n3CC2)c1COc1ccccc1 (stereo not drawn)	i
O=C(CCC1CCN(S(=O)(=O)c2ccccc2)CC1)NCc1ccccc1	22.4µM*
COc1cccc2cc(-c3cc(=O)oc4cc(OCC(=O)C(C)(C)C)ccc34)c(=O)oc12	i
COc1ccc(F)cc1-c1ncc2c(n1)OCCN(c1cccc(C(F)(F)F)c1)C2=O	39.8µM*
CC(=O)Nc1ccc(C(=O)COc2ccc(C(C)=O)cc2)cc1	i
O=C(C1CC1)N1CC2(CCCN2C2COC2)Cc2ccccc21 (stereo not drawn)	i
CC(C)N(C)CCNC(=O)Nc1ccccc1C(F)(F)F	i
Cc1ccc(NS(=O)(=O)c2ccc(NC(=O)N3CCCCC3)cc2)cc1	i
COc1ccc(-c2c(C)nn3c(NC4CCCCC4)cc(C)nc23)cc1OC	i
O=C(NCc1cc(F)ccc1F)C1CN(S(=O)(=O)c2cccnc2)CC12CCCCC2 (stereo not drawn)	i
CCOc1ccc(-c2cc3c(=O)n(CCNC(=O)c4ccc(C#N)cc4)ccn3n2)cc1	20µM*
COc1ccc(NC(=O)c2cc3c(=O)[nH]c(C)cn3n2)cc1OC	i
O=C1CSc2ccc(C(=O)OCC(=O)NC3CCCc4ccccc43)cc2N1 (stereo not drawn)	i
COc1cccc(C(=O)c2oc3cc(NC(C)=O)ccc3c2C)c1	i
COc1ccc(CNc2ncncc2-c2nc(-c3ccccc3)no2)cc1	i
O=C(NCCOc1ccccc1)c1nc2c(o1)CCN(Cc1ccsc1)CC2	i
CC(Oc1cccc(Cl)c1)C(=O)NCCc1cccs1 (stereo not drawn)	i
Cc1ccc(-c2ccc3nnc(CNC(=O)c4cccc(C#N)c4)n3n2)cc1	11.2µM*
COCc1ccc2c(c1)c(OC(C)(C)C(=O)Nc1ccccc1)nn2Cc1cccnc1	i
O=C(c1cn(-c2ccccc2)nn1)N1CCc2ccccc2C1	i
COC(=O)c1ccc(NC(=O)CCc2ccco2)cc1	i
CN1C[C@@H](NC(=O)Nc2ccccc2)C[C@H]1c1nc(-c2ccc(F)cc2)no1	i
O=C(CCNc1c(-c2cccc(F)c2)nc2cnccn12)NCc1ccc(Cl)cc1	28.2µM*
CC(=O)NC1(C)CCN(Cc2cccc(-c3ccc(N4CCOCC4)cc3)c2)C1 (stereo not drawn)	31.6µM*
COc1ccc(-c2nnc(SCC(=O)Nc3cc(OC)cc(OC)c3)[nH]c2=O)cc1	i
SMILES	KDM5B inhibitor
COCCCNc1nc(-c2c(C)noc2C)cc2cc(CN(C)C)oc12	i
Cc1cc2c(c(=O)n1Cc1ccco1)C(C(C)C)C(C#N)=C(N)O2 (stereo not drawn)	i
CCN(C(=O)Cn1cccc1-c1nc(-c2ccc(OC)c(F)c2)no1)c1cccc(C)c1	28.2µM*
Cc1c(C(=O)NCc2ccccn2)sc2ccccc12	i
CCCc1cc(C(=O)Nc2ccccc2SC)cs1	i
Fc1ccc(COc2ccc3ccccc3c2CNCc2cccnc2)cc1	i
COc1ccc(Oc2c(C)oc3cc(OC(=O)c4ccco4)ccc3c2=O)cc1	i
CCCCn1c(=O)[nH]c(=O)c2c1nc(CNc1ccc(F)cc1C)n2CCC(C)C	i
Cc1noc2ccc(-c3cccnc3)nc12	i
COc1ccc(C(=O)NCC2Cn3cccc3C(=O)N2C)cc1OC (stereo not drawn)	i
Cc1ccccc1/C=C/c1ccc2ccccc2n1	i
Cc1cc(C)c2nc(SCC(=O)N(C)CCC#N)cc(C)c2c1	i
COc1ccc(C(=O)NCC(=O)N2CCCCCCNC(=O)CC2c2ccccc2)c(OC)c1 (stereo not drawn)	i
COc1ccccc1CC(=O)N1CCN(c2nc(-c3ccc(Cl)cc3)no2)CC1	i
CN(Cc1cccnc1)Cc1nc(C2(O)CCN(C(=O)c3ccc(F)cc3)CC2)cs1	i
CCN(C(=O)Cn1nc(C)c2ccccc2c1=O)c1nc2ccccc2s1	i
CCCN1CCN(C(=O)Cn2c(C)ccc(NC(=O)Nc3ccccc3)c2=O)CC1	25.1µM*
CC(C)c1nc(N2CCCCCC2)ncc1C(=O)O	28.2µM*
CC(Cc1cccnc1)NC(=O)c1cc(COc2c(F)cccc2F)on1 (stereo not drawn)	i
N#Cc1ccc(COc2ccc(Br)cc2Br)cc1	i
Cc1ccc2nc(/C(C#N)=C/c3cc(C)c(C)cc3C)[nH]c2c1	i
CC(C)c1ccc(-c2nc(-c3cccnn3)no2)c(=O)[nH]1	22.4µM*
O=C(OCc1cc(=O)n2nc(-c3cccs3)sc2n1)c1cccc(Cl)c1	i
CN1CCN(c2cc(-c3cncc(N)c3)nc(N)n2)CC1	20µM*
Cc1ccccc1NC(=O)CCn1cnc2onc(-c3ccc(F)cc3)c2c1=O	i
SMILES	KDM5B inhibitor
O=C(NCCN1CCCCC1)C1CCN(C(=O)N2CC3CC(C2)[C@H]2CCCC(=O)N2C3)CC1 (stereo partly drawn)	i
CN(C)S(=O)(=O)N1CCC(Oc2ccc(C(=O)NCCc3ccncc3)cc2)CC1	i
CCC(Oc1ccccc1)C(=O)Nc1ccc2oc(C)nc2c1 (stereo not drawn)	i
CCn1cnc2c1c(=O)n(CC(=O)Nc1ccc(OC(F)(F)F)cc1)c(=O)n2Cc1ccccc1	i
O=C(Nc1ccccc1)Nc1ccc(NC(=O)c2cc[n+]([O-])cc2)cc1	i
O=C(NCCSc1ccccc1)c1cc(Cl)c2c(c1)OCCCO2	i

Compound activity: PubChem, National Center for Advancing Translational Sciences (NCATS)
